In PubChem BioAssay (NCATS):
Records with an inconclusive call do not appear. A call without a number means that no potency is given here. A number with no mark means an inactive call. Calls of active or inactive are those of the source. Calls come from the whole dose curve; as a rule, active = well fitted curve in the direction sought with a large enough effect; inconclusive = small, poorly fitted or top-dose-only effect, or another doubt; inactive = no such curve, though single readings can be large; an effect the other way counts as inactive or inconclusive. Where a SMILES comes first, the peptide text is derived from it. The star is where a group is joined. Hexanoyl = CCCCCC(=O)*

Tests used:
[1] = Tertiary RLuc qRT-PCR qHTS assay for Zika virus inhibitors (AID 1347169); note: nearly all actives have a fitted effect of over 55% in size; note: potency is the fitted concentration of half-maximal effect; for activity change, negative = inhibition: top concentration of the series differs between compounds
Procedure, shortened: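 Luminescence read-out: live-cell Renilla luciferase substrate applied to infected Vero cells, signal measured after 1-1.5 hrs. Cells had received compound before ZIKV-RLuc (Cambodian strain, MOI 1-2) infection and were incubated 48-72 hrs at 37 degrees C.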

[2] = Vero cells viability qHTS for Zika virus inhibitors (AID 1347167)
Procedure, shortened: (§1)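 qHTS titration; 24-48 h compound exposure, 37 degrees C/5% CO2; DMEM, 4% FBS; CellTiter Glo ATP luminescence.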

[3] = HepG2 cells viability qHTS for Zika virus inhibitors (AID 1347168)
Procedure, shortened: as §1

[4] = OV-KATE Cancer Cell Toxicity qHTS against the NCATS CANVASS Library (AID 1347345)
Procedure, shortened: (§2)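 Per well, 1000 cells; exposure 72 h with compound at 11 final concentrations; readout CellTiter-Glo luminescence.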

[5] = OV-SAHO Cancer Cell Toxicity qHTS against the NCATS CANVASS Library (AID 1347348); note: series mostly up to about 38 µM; nearly all actives have a fitted effect of over 55% in size
Procedure, shortened: as §2

[6] = SW1088 Cancer Cell Toxicity qHTS against the NCATS CANVASS Library (AID 1347350); note: nearly all actives have a fitted effect of over 75% in size; note: potency is the fitted concentration of half-maximal effect
Procedure, shortened: as §2

[7] = U-118MG Cancer Cell Toxicity qHTS against the NCATS CANVASS Library (AID 1347351); conditions: outcome: dose series up to 38.3 µM; note: series mostly up to about 38 µM
Procedure, shortened: as §2

[8] = COV-362 Cancer Cell Toxicity qHTS against the NCATS CANVASS Library (AID 1347352); note: series mostly up to about 38 µM
Procedure, shortened: (§3)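 1000 cells/well, 4 h pre-incubation 37 °C/5% CO2; 11-pnt titration; 72 h; CellTiter-Glo 15 min RT, luminescence.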

[9] = UWB1.289-WTBRCA1 Cancer Cell Toxicity qHTS against the NCATS CANVASS Library (AID 1347354); conditions: outcome: dose series up to 38.3 µM
Procedure, shortened: as §3

[10] = HPAF-II 24hr Apoptosis Induction qHTS against the NCATS CANVASS Library (AID 1347356)
Procedure, shortened: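 500 HPAF-II cells/well; compounds in 11-pnt qHTS; 24 h, 37 C/5% CO2; Caspase-Glo 3/7 added, 15 min RT dark; luminescence read. Doxorubicin control.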

[11] = HEK293 18hr Apoptosis Induction qHTS against the NCATS CANVASS Library (AID 1347357)
Procedure, shortened: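 Caspase-3/7 luminescence (DEVD substrate, Caspase-Glo) after 18 h compound exposure of HEK293 cells, 500 cells/well; 11-point series; doxorubicin titration as control.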

[12] = HPAF-II 12hr Apoptosis Induction qHTS against the NCATS CANVASS Library (AID 1347358)
Procedure, shortened: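 Caspase-Glo 3/7 luminescence (DEVD substrate) reports caspase activity in HPAF-II cells after 12 h compound treatment at 37 degrees C. Compounds were tested in an 11-point series. Doxorubicin served as control.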

[13] = HEK293 24hr Apoptosis Induction qHTS against the NCATS CANVASS Library (AID 1347359)
Procedure, shortened: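 HEK293 cells, 500 per well, exposed to an 11-point compound series for 24 hours at 37 degrees C. Caspase 3/7 activity read by Caspase-Glo luminescence (DEVD substrate) after 15 min at room temperature.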

[14] = HPAF-II 18hr Apoptosis Induction qHTS against the NCATS CANVASS Library (AID 1347360)
Procedure, shortened: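 Caspase-Glo 3/7 luminescence (DEVD substrate) after 15 min RT; HPAF-II, 500 cells/well, 18 h compound exposure at 37 degrees C, qHTS series; doxorubicin control 0.1nM - 4uM.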

[15] = HEK293 12hr Apoptosis Induction qHTS against the NCATS CANVASS Library (AID 1347361)
Procedure, shortened: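 500 HEK293 cells/well; cpds pin-transferred, 11-pt conc series; 12 h, 37 degrees C/5% CO2; Caspase-Glo 3/7 added, 15 min RT dark; luminescence.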

[16] = HPAF-II Cancer Cell Toxicity qHTS against the NCATS CANVASS Library (AID 1347346); note: series mostly up to about 38 µM; nearly all actives have a fitted effect of over 55% in size
Procedure, shortened: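 1000 HPAF-II cells/well; 4 h pre-incubation; 11-pnt compound titration; 72 h, 37 degrees C/5% CO2; CellTiter-Glo, 15 min RT; luminescence read.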

[17] = UWB1.289 Cancer Cell Toxicity qHTS against the NCATS CANVASS Library (AID 1347347); note: series mostly up to about 38 µM; nearly all actives have a fitted effect of over 60% in size
Procedure, shortened: as §2

[18] = Panc-1005 Cancer Cell Toxicity qHTS against the NCATS CANVASS Library (AID 1347349); note: series mostly up to about 38 µM; nearly all actives have a fitted effect of over 60% in size
Procedure, shortened: as §2

[19] = HEK-293 Cancer Cell Toxicity qHTS against the NCATS CANVASS Library (AID 1347355); note: series mostly up to about 46 µM; nearly all actives have a fitted effect of over 65% in size
Procedure, shortened: as §3

**Q.** Which Potency [1] does the source give for CO[C@H]1c2cc(C(C)C)c(O)c(O)c2[C@@]23CCCC(C)(C)C2[C@@H]1OC3=O (some centres not stated) here?
**A.** inactive

**Q.** For CCc1nnc(NS(=O)(=O)c2ccc(NC(=S)NC(=O)/C=C/c3ccc(F)cc3)cc2)s1, which outcome [2] is on record?
**A.** inactive

**Q.** And the outcome [3]?
**A.** inactive

**Q.** And the Potency [1]?
**A.** 23.4 µM (active)

**Q.** For O=C(/C=C/c1ccccc1)OC[C@H]1O[C@@H](OC(=O)c2cc(O)c(O)c(O)c2)[C@H](O)[C@@H](O)[C@@H]1O, which Potency [1] is on record?
**A.** inactive

**Q.** For CC1=C2CC3C(CCC3(C)O)C(C)(O)CC2OC1=O (configuration not stated), which Potency [1] is on record?
**A.** inactive

**Q.** With CC(C)=CCC[C@@](C)(O)[C@H]1CC[C@]2(C)[C@@H]1[C@H](O)CC1[C@@]3(C)CC[C@H](O[C@@H]4O[C@H](CO)[C@@H](O)[C@H](O)[C@H]4O[C@@H]4O[C@H](CO)[C@@H](O)[C@H](O)[C@H]4O)C(C)(C)[C@@H]3CC[C@]12C (some centres not stated) as the compound, how does the Potency [1] read?
**A.** inactive

**Q.** With O=C(O)CC/C=C\C[C@H]1CO[C@@H](c2ccccc2Cl)O[C@H]1c1ccccc1O as the compound, how does the Potency [1] read?
**A.** inactive

**Q.** Which outcome [4] does the source give for O=C(/C=C/C=C/c1ccc2c(c1)OCO2)N1CCCCC1 here?
**A.** inactive

**Q.** What about the outcome [5] of the same compound?
**A.** inactive

**Q.** And the Potency [6]?
**A.** inactive

**Q.** What about the outcome [7] of the same compound?
**A.** inactive

**Q.** What about the outcome [8] of the same compound?
**A.** inactive

**Q.** And the outcome [9]?
**A.** inactive

**Q.** And the outcome [10]?
**A.** inactive

**Q.** And the outcome [11]?
**A.** inactive

**Q.** And the outcome [12]?
**A.** inactive

**Q.** What about the outcome [13] of the same compound?
**A.** inactive

**Q.** And the outcome [14]?
**A.** inactive

**Q.** And the outcome [15]?
**A.** inactive

**Q.** With CCCCCC(=O)N1CCC[C@H]1C(=O)N[C@@H](Cc1ccc(O)cc1)C(=O)OC (Hexanoyl-Pro-Tyr-OMe) as the compound, how does the Potency [1] read?
**A.** inactive

**Q.** Which outcome [2] does the source give for C=C1CCC2C(C)(C)CCC[C@]2(C)[C@H]1CC/C(C)=C/C(=O)O (some centres not stated) here?
**A.** inactive

**Q.** And the outcome [3]?
**A.** inactive

**Q.** What about the Potency [1] of the same compound?
**A.** inactive

**Q.** With C/C(=C\CC/C(C)=C/CC[C@]1(C)CCc2cc(O)cc(C)c2O1)CC/C=C(\C)C(=O)O as the compound, how does the outcome [2] read?
**A.** inactive

**Q.** What about the outcome [3] of the same compound?
**A.** inactive

**Q.** And the Potency [1]?
**A.** inactive

**Q.** What about the outcome [4] of the same compound?
**A.** inactive

**Q.** And the outcome [16]?
**A.** inactive

**Q.** And the outcome [17]?
**A.** inactive

**Q.** What about the outcome [5] of the same compound?
**A.** inactive

**Q.** And the outcome [18]?
**A.** inactive

**Q.** What about the Potency [6] of the same compound?
**A.** 18.8 µM (active)

**Q.** And the outcome [7]?
**A.** inactive

**Q.** And the outcome [8]?
**A.** inactive

**Q.** What about the outcome [9] of the same compound?
**A.** inactive

**Q.** What about the outcome [19] of the same compound?
**A.** inactive

**Q.** What about the outcome [10] of the same compound?
**A.** inactive

**Q.** What about the outcome [11] of the same compound?
**A.** inactive

**Q.** And the outcome [12]?
**A.** inactive

**Q.** And the outcome [13]?
**A.** inactive

**Q.** And the outcome [14]?
**A.** inactive

**Q.** What about the outcome [15] of the same compound?
**A.** inactive

**Q.** For COc1cc(CCCO)ccc1O[C@@H]1O[C@H](CO)[C@@H](O)[C@H](O)[C@H]1O, which Potency [1] is on record?
**A.** inactive

**Q.** For CC1(C)CC[C@]2(C(=O)O)CC[C@]3(C)C(=CCC4[C@@]5(C)CC[C@H](O[C@@H]6O[C@H](C(=O)O)[C@@H](O)[C@H](O)[C@H]6O)C(C)(C)C5CC[C@]43C)C2C1 (some centres not stated), which Potency [1] is on record?
**A.** 9.79 µM (active)

**Q.** For CSCC[C@H](NC(=O)[C@H](CO)NC(=O)[C@H](CCC(=O)O)NC(C)=O)C(=O)N[C@H](C=O)CC(=O)O (Ac-ESMD-aldehyde), which activity change, negative = inhibition [1] is on record?
**A.** -0.374% [at 5.25 µM]

**Q.** For CC1(C)[C@H]2C[C@H](C/C=C\CCCC(=O)O)[C@@H](NC(=O)c3csc4ccc(O)cc34)[C@@H]1C2, which Potency [1] is on record?
**A.** inactive

**Q.** For COc1cc2c(c(OC)c1O)C(c1ccc(O)cc1)C1C(=O)OC3C(COC(=O)C1=C2)OC(CO)(OC1OC(COC(=O)/C=C/c2ccc(OC4OC(C)C(O)C(O)C4O)cc2)C(O)C(O)C1O)C3O (configuration not stated), which Potency [1] is on record?
**A.** inactive

**Q.** For CCC(C)/C=C(C)/C=C/C1=CC2=CC(=O)C(C)(O)C(OC(C)=O)C2CO1 (configuration not stated), which Potency [1] is on record?
**A.** inactive

**Q.** For O=C1NC(=O)/C(=C/c2cccc(C(F)(F)F)c2)S1, which outcome [3] is on record?
**A.** inactive

**Q.** What about the Potency [1] of the same compound?
**A.** 18.6 µM (active)

**Q.** With CC1C(O)C(O)C2C(C(=O)OCCc3ccc(O)cc3)=COC(O[C@@H]3O[C@H](CO)[C@@H](O)[C@H](O)[C@H]3O)C12 (some centres not stated) as the compound, how does the outcome [2] read?
**A.** inactive

**Q.** And the outcome [3]?
**A.** inactive

**Q.** And the Potency [1]?
**A.** inactive

**Q.** What does the source list for C=C1C2CCC3C(CCC4[C@@]3(C)CCC[C@@]4(C)C(=O)O)(C2)[C@@H]1OC(=O)/C(C)=C\C (some centres not stated)?
**A.** outcome [2]: inactive; outcome [3]: inactive; Potency [1]: inactive
